# Results: PubChem BioAssay (NCI)
# Values joined by “and” are separate entries in the source; they are usually repeats but may differ in a detail not shown here. Equal entries are not always repeated. Compounds without any hit were thinned out: in the full panel of roughly 83,000, 20% have a hit.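 Treatment: one concentration, 48 hours, 96-well format. Scoring: percent growth, with anything below 10 considered active.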 A number with no mark means an inactive call. Active and inactive are the calls of the source.
# Test system: U251 CNS
# Assay: NCI-60 one-dose screen, 48 h (100 = growth as untreated, 0 = no growth, -100 = all killed)
# Details: 10 µM unless noted
row,Compound,growth
1,C=CC(=O)N1CCN(c2ccc3nc4c(nc3c2C(F)(F)F)C(=O)c2ncccc2C4=O)CC1,-17.3% (active)
2,O=C(N/N=C/c1ccc(-c2cccc([N+](=O)[O-])c2)s1)c1[nH]c2ccc(Br)cc2c1-c1ccccc1,73.4%
3,CCCCNc1ccc2c3c(cccc13)C(=O)N(NCC(O)COc1ccc3c(C)cc(=O)oc3c1)C2=O (stereo unspecified),96.5%
4,CC(=O)Nc1cccc(-n2c(COc3ccc(Br)cc3)nc3ccccc32)c1,94.9% and 113%
5,CC(=O)c1c2c(c3ccc4c5ccccc5ccc4n13)C(=O)c1ccccc1C2=O,82.9%
6,CC1=NN(C2=NC(=O)C(CC(=O)Nc3ccccc3C(F)(F)F)S2)C(c2ccc(N(C)C)cc2)C1 (stereo unspecified),49.3%
7,Cc1ccc(C2CC(c3ccc(NC(=O)Nc4ccccc4)cc3)=NN2c2ccc(S(C)(=O)=O)cc2)cc1 (stereo unspecified),-63.5% (active)
8,O=C(CSc1nc2sc3c(c2c(=O)n1-c1ccc(Cl)cc1)CCCC3)N/N=C/C=C/c1ccccc1,-76.4% (active)
9,O=C(COc1ccc(/C=C2/C(=O)Nc3ccc(Cl)cc32)cc1)Nc1ccc(Br)cc1,-88.4% (active)
10,CC(C)(C)OC(=O)N1CCC2(CC1)Oc1ccccc1[C@H]1CC(c3ccc(Br)cc3)=NN12,82.8%
11,N#Cc1c(-c2ccc(F)cc2)nc(SCc2ccc(F)cc2)nc1N1CCNCC1,-95.5% (active)
12,Cc1ccc(/C=C/C(=O)c2ccc(S(=O)(=O)NCCNc3nc(N(C)C)nc(N4CCOCC4)n3)cc2)cc1,42.7%
13,ClC(Cn1ncc2c(Nc3cccc(Br)c3)nc(SCCN3CCOCC3)nc21)c1ccc(Br)cc1 (stereo unspecified),-4.38% (active)
14,COc1ccc(N=Nc2c(N)nn3c(N)c(C#N)c(-c4ccccc4)nc23)cc1,21%
15,Cc1cccc(-c2ccccc2Oc2ccc3nnc(Cl)n3n2)c1,94.6%
16,CCN1CCN(Cc2ccc(C(=O)Nc3cccc(Nc4ccc5c(OC)cccc5n4)c3)cc2C(F)(F)F)CC1,-80.9% (active)
17,N#CCc1nnc(NC(=O)c2ccc(-n3c(=O)[nH]c4ccccc4c3=O)cc2)s1,106%
18,COc1cc(NC(=O)CSc2nnc(-c3ccc(-c4nc5ccc(Cl)cc5[nH]4)cc3)o2)cc(OC)c1OC,32.8%
19,c1n[nH]cc1-c1nc2ccc3cn[nH]c3c2c2c1CCCC2,88%

row,Compound,growth
1,Cc1ccccc1NC(=O)c1cccc(NC(=O)CCl)c1,-53.1% (active)
2,COc1ccc(-c2cc(-c3cc(OC)c(OC)c(OC)c3)[nH]c(=O)c2C#N)cc1,42.2%
3,O=C(CSc1nc2c(c(=O)[nH]1)CCCC2)Nc1ccccc1C(=O)O,103%
4,N/C(=N\c1nc2ccccc2s1)NC(=O)Nc1ccccc1[N+](=O)[O-],7.5% (active)
5,FC(F)(F)c1cc2c(Cl)ncnc2n1CCN1CCOCC1,78.5%
6,O=C(NNC(=O)c1ccc(OCc2nc3ccc(Cl)cc3[nH]2)cc1)Nc1ccc(Cl)c(Cl)c1,-1.4% (active)
7,Clc1ccc(-c2nc3c4c(-c5ccccc5)c(-c5ccccc5)n(Cc5ccccc5)c4ncn3n2)cc1,15.1%
8,COc1c(B(O)O)cc(F)cc1-c1nc2c(F)cc3[nH]ncc3c2c2c1CCCC2,10.8%
9,C/C(=N\Nc1ccc(C(=O)O)cc1)c1cnn(-c2cc(=O)[nH]c3ccc(C)cc23)c1C,102%
10,O=C1Nc2cc(-c3ccc(NS(=O)(=O)c4ccc([N+](=O)[O-])cc4)cc3)ccc2/C1=C/c1ccc[nH]1,-62.4% (active)
11,COc1ccc(NC(=O)CSc2nnc(-c3ccc(-c4nc5ccc(Cl)cc5[nH]4)cc3)o2)cc1,-58% (active)
12,COc1ccc2[nH]c(O)c(N=Nc3nc(-c4ccc(C#N)cc4)cs3)c2c1,15.2%
13,COc1ccc(-c2nc3ccc(-c4nnc(SCC(=O)Nc5ccc(/C(C)=N\O)cc5)o4)cc3[nH]2)cc1,18.6%
14,CCCCCCCCCCCCCCCCCC(=O)Nc1ccc(OC)cc1,102%
15,CCN1C(=O)N(CC)C2NNC(Sc3c(C(=O)O)c4ccccc4n(CCC(C)C)c3=O)=NC21 (stereo unspecified),2.04% (active)
16,COc1ccc(/C=C/c2nc3ccccc3n3c(-c4cccc([N+](=O)[O-])c4)nnc23)cc1,-64.5% (active)
17,COc1ccc(NC(=O)N/N=C/c2c[nH]c3ccccc23)cc1,28.3%
18,CCC(=O)c1cc(C(=O)OC)c2ccc3c4ccccc4ccc3n12,21.9%
19,Cc1oc(-c2ccccc2)nc1CN[C@@H]1C[C@@H]2C[C@H]([C@H]1C)C2(C)C,41.2%

# Test system: PC-3 prostate
# Assay: as above
# Details: 10 µM unless noted
row,Compound,growth
1,C=CC(=O)N1CCN(c2ccc3nc4c(nc3c2C(F)(F)F)C(=O)c2ncccc2C4=O)CC1,-4.79% (active)
2,O=C(N/N=C/c1ccc(-c2cccc([N+](=O)[O-])c2)s1)c1[nH]c2ccc(Br)cc2c1-c1ccccc1,85.7%
3,CCCCNc1ccc2c3c(cccc13)C(=O)N(NCC(O)COc1ccc3c(C)cc(=O)oc3c1)C2=O (stereo unspecified),84%
4,CC(=O)Nc1cccc(-n2c(COc3ccc(Br)cc3)nc3ccccc32)c1,72.8% and 103%
5,CC(=O)c1c2c(c3ccc4c5ccccc5ccc4n13)C(=O)c1ccccc1C2=O,77.5%
6,CC1=NN(C2=NC(=O)C(CC(=O)Nc3ccccc3C(F)(F)F)S2)C(c2ccc(N(C)C)cc2)C1 (stereo unspecified),34.6%
7,Cc1ccc(C2CC(c3ccc(NC(=O)Nc4ccccc4)cc3)=NN2c2ccc(S(C)(=O)=O)cc2)cc1 (stereo unspecified),1.02% (active)
8,O=C(CSc1nc2sc3c(c2c(=O)n1-c1ccc(Cl)cc1)CCCC3)N/N=C/C=C/c1ccccc1,-17.4% (active)
9,O=C(COc1ccc(/C=C2/C(=O)Nc3ccc(Cl)cc32)cc1)Nc1ccc(Br)cc1,-38.9% (active)
10,CC(C)(C)OC(=O)N1CCC2(CC1)Oc1ccccc1[C@H]1CC(c3ccc(Br)cc3)=NN12,66.6%
11,N#Cc1c(-c2ccc(F)cc2)nc(SCc2ccc(F)cc2)nc1N1CCNCC1,11.3%
12,Cc1ccc(/C=C/C(=O)c2ccc(S(=O)(=O)NCCNc3nc(N(C)C)nc(N4CCOCC4)n3)cc2)cc1,57.4%
13,ClC(Cn1ncc2c(Nc3cccc(Br)c3)nc(SCCN3CCOCC3)nc21)c1ccc(Br)cc1 (stereo unspecified),21.3%
14,COc1ccc(N=Nc2c(N)nn3c(N)c(C#N)c(-c4ccccc4)nc23)cc1,28.2%
15,Cc1cccc(-c2ccccc2Oc2ccc3nnc(Cl)n3n2)c1,103%
16,CCN1CCN(Cc2ccc(C(=O)Nc3cccc(Nc4ccc5c(OC)cccc5n4)c3)cc2C(F)(F)F)CC1,-38.6% (active)
17,N#CCc1nnc(NC(=O)c2ccc(-n3c(=O)[nH]c4ccccc4c3=O)cc2)s1,105%
18,COc1cc(NC(=O)CSc2nnc(-c3ccc(-c4nc5ccc(Cl)cc5[nH]4)cc3)o2)cc(OC)c1OC,52.3%
19,c1n[nH]cc1-c1nc2ccc3cn[nH]c3c2c2c1CCCC2,73.4%

row,Compound,growth
1,Cc1ccccc1NC(=O)c1cccc(NC(=O)CCl)c1,55.8%
2,COc1ccc(-c2cc(-c3cc(OC)c(OC)c(OC)c3)[nH]c(=O)c2C#N)cc1,70.9%
3,O=C(CSc1nc2c(c(=O)[nH]1)CCCC2)Nc1ccccc1C(=O)O,106%
4,N/C(=N\c1nc2ccccc2s1)NC(=O)Nc1ccccc1[N+](=O)[O-],29.3%
5,FC(F)(F)c1cc2c(Cl)ncnc2n1CCN1CCOCC1,88.2%
6,O=C(NNC(=O)c1ccc(OCc2nc3ccc(Cl)cc3[nH]2)cc1)Nc1ccc(Cl)c(Cl)c1,63.3%
7,Clc1ccc(-c2nc3c4c(-c5ccccc5)c(-c5ccccc5)n(Cc5ccccc5)c4ncn3n2)cc1,-1.48% (active)
8,COc1c(B(O)O)cc(F)cc1-c1nc2c(F)cc3[nH]ncc3c2c2c1CCCC2,12.8%
9,C/C(=N\Nc1ccc(C(=O)O)cc1)c1cnn(-c2cc(=O)[nH]c3ccc(C)cc23)c1C,88.8%
10,O=C1Nc2cc(-c3ccc(NS(=O)(=O)c4ccc([N+](=O)[O-])cc4)cc3)ccc2/C1=C/c1ccc[nH]1,25.7%
11,COc1ccc(NC(=O)CSc2nnc(-c3ccc(-c4nc5ccc(Cl)cc5[nH]4)cc3)o2)cc1,-20.7% (active)
12,COc1ccc2[nH]c(O)c(N=Nc3nc(-c4ccc(C#N)cc4)cs3)c2c1,85.7%
13,COc1ccc(-c2nc3ccc(-c4nnc(SCC(=O)Nc5ccc(/C(C)=N\O)cc5)o4)cc3[nH]2)cc1,44.3%
14,CCCCCCCCCCCCCCCCCC(=O)Nc1ccc(OC)cc1,93.3%
15,CCN1C(=O)N(CC)C2NNC(Sc3c(C(=O)O)c4ccccc4n(CCC(C)C)c3=O)=NC21 (stereo unspecified),26.1%
16,COc1ccc(/C=C/c2nc3ccccc3n3c(-c4cccc([N+](=O)[O-])c4)nnc23)cc1,5.23% (active)
17,COc1ccc(NC(=O)N/N=C/c2c[nH]c3ccccc23)cc1,48.7%
18,CCC(=O)c1cc(C(=O)OC)c2ccc3c4ccccc4ccc3n12,92.6%
19,Cc1oc(-c2ccccc2)nc1CN[C@@H]1C[C@@H]2C[C@H]([C@H]1C)C2(C)C,30.8%
